Results on 40 compounds are retold here after PubChem BioAssay (NCI).

Compounds without any hit were thinned out: in the full panel of roughly 83,000, 20% have a hit.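 In brief: 96-well plates, 48 h treatment, single concentration, percent growth endpoint.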 Activity calls are given as the source filed them.

In this assay the test system is IGROV1 ovarian. Put plainly: NCI-60 one-dose screen, 48 h (100 = growth as untreated, 0 = no growth, -100 = all killed). The conditions noted are these: 10 µM. As to the method:
Growth inhibition of the IGROV1 human tumor cell line is measured as a screen for anti-cancer activity. Cells are grown in 96 well plates and exposed to the test compound for 48 hours. Compounds are tested at a single concentration, which is 10^-5 M for most compounds. The reported endpoint is percent growth (GI% or GIPRCNT), where numbers from 0 - 100% represent growth inhibition, and numbers from -100% - 0 represent cell death. For example, a value of 40 represents 60% growth inhibition. A value of 0 means no net growth occurred over the course of the experiment. A value of -40 indicates 40% of cells at the beginning of the experiment died by the end of the experiment. A value of -100 means all cells are dead at the end of the experiment.
NCI-60 Human Tumor Cell Lines Screen was performed using the standard one-dose NCI protocol, which is described in more detail at https://dtp.cancer.gov/discovery_development/nci-60/default.htm.
Compounds with GIPRCNT values below 10 were considered active. Activity score was based on GIPRCNT using the following formula: […]
Score is 0 for GIPRCNT values of 100 or above, 50 for GIPRCNT values of 0, and 100 for GIPRCNT values of -100.
For the compound `CC12OOC(C)(OO1)C2CCC(=O)OCCNc1ccnc2cc(Cl)ccc12` (stereo not given), the growth was 39.7% (inactive).
As for `COc1ccc2cc([C@H](C)C(=O)[Se]CCC#N)ccc2c1`, the figure is -51.7% (active).
The same measure for `O=C(/C=C/c1cccc(Br)c1)c1nc2ccccc2n1Cc1ccc(Br)cc1`: -8.02% (active).
The same measure for `C[C@H]1[C@@H](CC(=O)N[C@@H](Cc2coc3ccccc23)B(O)O)O[C@@H]2OC3(C)CC[C@H]4[C@H](C)CC[C@@H]1[C@@]24OO3`: -16.1% (active); for `Cc1c2oc3c(C)ccc(C(=O)N[C@@H]4C(=O)N[C@H](C(C)C)C(=O)N5CCC[C@H]5C(=O)N(C)CC(=O)N(C)[C@@H](C(C)C)C(=O)OC4C)c3nc-2c(C(=O)N[C@@H]2C(=O)N[C@H](C(C)C)C(=O)N3CC(=O)C[C@H]3C(=O)N(C)CC(=O)N(C)[C@@H](C(C)C)C(=O)OC2C)c(N)c1=O` (stereo not given in full): 17% (inactive); for `C=CCN=C([Se])NC(=O)c1ccc2c(c1)OCO2`: 75.6% (inactive).
In the case of `COc1ccc(/C=C/C(=O)c2nc3ccccc3n2Cc2ccc(Br)cc2)cc1`, the growth is 65.8% (inactive).
The same measure for `C[C@H]1[C@H](OC(=O)CCC(=O)N(CCCc2cn(-c3ccc(CN4CCOCC4)cc3)nn2)CCNc2ccnc3cc(Cl)ccc23)O[C@@H]2OC3(C)CC[C@H]4[C@H](C)CC[C@@H]1[C@@]24OO3`: 38% (inactive); for `O=C(/C=C/c1ccco1)c1nc2ccccc2n1Cc1ccc(Br)cc1`: 31.6% (inactive).
With `CC(=O)Oc1ccccc1C(=O)[Se]C(=NC(C)C)NC(C)C`, the growth was -89.8% (active).
`Cc1ccc2[nH]c(=S)n(-c3ccc(F)cc3)c(=O)c2c1`: the growth was 106% (inactive).
`COC(=O)C[C@](O)(CCC(C)C)C(=O)O[C@@H]1C(OC)=C[C@]23CCCN2CCc2cc4c(cc2[C@H]13)OCO4`: the growth is -29.3% (active).
Turning to `COC(=O)CCn1c(-c2ccc(-n3cc(-c4ccc(O[C@H]5O[C@@H]6OC7(C)CC[C@H]8[C@H](C)CC[C@@H]([C@H]5C)[C@@]68OO7)cc4)nn3)cc2)nc2ccccc21`, the growth is 21.7% (inactive).
The same measure for `CC(C)N=C([Se])NC(=O)c1cccs1`: 1.76% (active); for `C[C@H]1[C@H](OC(=O)CCC(=O)N(CCCc2cn(-c3ccc(C#N)cc3)nn2)CCNc2ccnc3cc(Cl)ccc23)O[C@@H]2OC3(C)CC[C@H]4[C@H](C)CC[C@@H]1[C@@]24OO3`: 44.5% (inactive).
As for `O=C(/C=C/c1ccccc1)c1nc2ccccc2n1Cc1ccc(Br)cc1`, the figure is -57.8% (active).
As for `O=C(/C=C/c1ccc(Cl)cc1)c1nc2ccccc2n1Cc1ccc(F)cc1`, the figure is 29% (inactive); as for `O=C(NC([Se])=NC1CCCCC1)c1ccc2c(c1)OCO2`, 43.6% (inactive); as for `CC1=C2C(=C[C@@](C)(COP(=O)(Oc3ccccc3)Oc3ccccc3)[C@@H]2O)C(=O)[C@@](C)(O)C12CC2`, -75.8% (active).
With `C=CC[Se]C(=O)c1cncc(C(=O)[Se]CC=C)c1`, the growth is -92% (active).
As for `CC1=C(COCCOC(=O)c2ccc(S(=O)(=O)F)cc2)C2=C(C)C3(CC3)[C@@](C)(O)C(=O)C2=C1`, the figure is -24.3% (active); as for `COc1cc(OC)c(S(=O)(=O)N(CCCl)CCCl)cc1C(=O)/C=C/c1ccc(C)cc1`, 86.8% (inactive); as for `O=C([Se]C1C=CCCC1)c1ccc(C(=O)[Se]C2C=CCCC2)s1` (stereo not given), -90.4% (active).
Take `CC12OOC(C)(OO1)C2CCC(=O)NCCNc1ccnc2cc(Cl)ccc12` (stereo not given): the growth is 89.2% (inactive).
The same measure for `COc1ccc(OC)c(/C=C/C(=O)c2nc3ccccc3n2Cc2ccc(F)cc2)c1`: -7.29% (active); for `CC[C@]12C=CCN3CC[C@@]4(c5ccc(OC)cc5N(C)[C@H]4[C@@](O)(C(=O)OC)[C@@H]1OC(=O)CCC[P+](c1ccc(F)cc1)(c1ccc(F)cc1)c1ccc(F)cc1)[C@@H]32`: -15% (active).
As for `O=C(/C=C/c1ccccc1Cl)c1nc2ccccc2n1Cc1ccc(F)cc1`, the figure is -78.1% (active).
The same measure for `C[C@H]1[C@H](OC(=O)CCC(=O)Nc2cnccn2)O[C@@H]2OC3(C)CC[C@H]4[C@H](C)CC[C@@H]1[C@@]24OO3`: 25.7% (inactive).
In the case of `O=C(NCCCCC(c1ccc(F)cc1)c1ccc(F)cc1)Nc1ccc([N+](=O)[O-])c(C(F)(F)F)c1`, the growth was 15.4% (inactive).
For the compound `CC[C@]12C=CCN3CC[C@@]4(c5ccc(OC)cc5N(C)[C@H]4[C@@](O)(C(=O)OC)[C@@H]1OC(=O)CCCC[P+](C1CCCCC1)(C1CCCCC1)C1CCCCC1)[C@@H]32`, the growth was -84.7% (active).
As for `CC1=C(CCC=O)C2=C(C)C3(CC3)[C@@](C)(O)C(=O)C2=C1`, the figure is -79.5% (active); as for `O=C(/C=C/c1ccc(Cl)cc1Cl)c1nc2ccccc2n1Cc1ccc(F)cc1`, 47% (inactive).
The same measure for `O=C(/C=C/c1ccc(Cl)cc1)c1nc2ccccc2n1Cc1ccc(Br)cc1`: 52.4% (inactive); for `COc1cc(OC)c(S(=O)(=O)N(CCCl)CCCl)cc1C(=O)/C=C/c1cc(OC)c(OC)c(OC)c1`: 0.296% (active); for `O=C(/C=C/c1ccc(F)cc1)c1nc2ccccc2n1Cc1ccc(F)cc1`: 14.9% (inactive).
On to `O=C(/C=C/c1ccc(F)cc1)c1nc2ccccc2n1Cc1ccc(Br)cc1`, for which the growth was -35% (active).
On to `C=CC[Se]C(=O)c1ccc(C(=O)[Se]CC=C)s1`, for which the growth is -78.9% (active).
As for `CCOP(=O)(CC(F)(F)C(F)(F)F)OCC`, the figure is 60.2% (inactive); as for `O=C(/C=C/c1ccc(Br)cc1)c1nc2ccccc2n1Cc1ccc(Br)cc1`, -18% (active); as for `COc1cc2cc(C(=O)N3C[C@@H](CCl)c4c3cc(OC(=O)N3CCN(C)[C@@H]5CSSC[C@@H]53)c3ccccc43)[nH]c2c(OC)c1OC`, 7.55% (active).
